Data on 8 molecules can be found in PubChem BioAssay AID933 (National Center for Advancing Translational Sciences (NCATS), 2007).

Records with an inconclusive call do not appear. Where a call stands in place of a potency, no number is given. Values without a mark were called inactive. Active and inactive are the calls of the source. Calls come from the whole dose curve; as a rule, active = well fitted activation curve with a large enough effect in the signal ratio, with a control signal flat; inconclusive = small, poorly fitted or top-dose-only effect, or a change in a side signal; inactive = flat fitted curve, though single readings scatter; the % refers to the signal ratio.

For the assay, the target named is Thyrotropin receptor (Homo sapiens) (UniProt P16473). The assay can be described thus: Secondary Concentration-Response Assay for Agonists of the Thyroid Stimulating Hormone Receptor: HTRF Activity Detection. The method, boiled down: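 cAMP accumulation was detected by antibody-based HTRF, excitation 330 nm, emissions 615 and 660 nm. Compounds acted for 30 min at room temperature on stably TSHR-transfected HEK 293 cells, with phosphodiesterase inhibitor RO 20-1724 (100 uM) in the medium.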
Chain of Thyrotropin receptor (Homo sapiens) (P16473 whole entry, looked up): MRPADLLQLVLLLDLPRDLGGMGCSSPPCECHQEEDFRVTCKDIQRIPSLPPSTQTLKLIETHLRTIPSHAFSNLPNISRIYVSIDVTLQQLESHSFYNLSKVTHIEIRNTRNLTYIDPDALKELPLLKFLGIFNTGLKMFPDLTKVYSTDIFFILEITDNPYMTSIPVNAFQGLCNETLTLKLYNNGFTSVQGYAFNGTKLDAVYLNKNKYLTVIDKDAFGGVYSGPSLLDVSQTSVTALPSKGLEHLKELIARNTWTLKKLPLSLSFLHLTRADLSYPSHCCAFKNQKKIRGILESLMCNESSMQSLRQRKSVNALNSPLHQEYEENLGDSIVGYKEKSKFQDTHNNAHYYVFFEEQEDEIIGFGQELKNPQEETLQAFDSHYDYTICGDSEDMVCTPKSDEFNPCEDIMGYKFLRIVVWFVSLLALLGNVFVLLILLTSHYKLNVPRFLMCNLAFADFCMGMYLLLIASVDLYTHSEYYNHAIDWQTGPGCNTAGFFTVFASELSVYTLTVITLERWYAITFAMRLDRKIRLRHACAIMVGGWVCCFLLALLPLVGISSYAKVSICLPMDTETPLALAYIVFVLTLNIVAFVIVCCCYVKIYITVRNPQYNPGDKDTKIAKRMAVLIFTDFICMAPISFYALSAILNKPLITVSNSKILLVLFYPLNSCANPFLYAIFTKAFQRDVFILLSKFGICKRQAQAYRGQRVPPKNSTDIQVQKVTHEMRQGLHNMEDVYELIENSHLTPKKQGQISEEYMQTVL
Background: In TR-FRET formats the signal depends on donor and acceptor labels being close together.

Consider `O=C1c2ccccc2NC(c2cccc(F)c2)N1Cc1ccco1` (stereo not drawn), for which the Potency result is “inactive”.
With `COc1ccc(C2Nc3ccccc3C(=O)N2Cc2ccco2)cc1COc1ccc(N)cc1` (stereo not drawn), the Potency entry is “inactive”.
With `COC(=O)C1=C(C)NC(C)=C(C(=O)OC)C1c1ccc(OC(=O)c2ccco2)cc1`, the activation was 0.436% [at 0.00035 µM].
Consider `O=C(CSc1nc2scc(-c3ccco3)c2c(=O)n1-c1ccccc1)N1CCOCC1`, for which the activation is -0.79% [at 0.00035 µM].
As for `Cc1noc(/C=C/c2ccco2)c1S(=O)(=O)N1CCC(C(=O)NCc2ccco2)CC1`, the activation was -0.595% [at 0.00035 µM].
In the case of `COc1ccc(C2Nc3ccccc3C(=O)N2Cc2ccccc2)cc1COc1ccccc1F` (stereo not drawn), the Potency entry was “inactive”.
On to `COc1ccc(C2Nc3ccccc3C(=O)N2c2ccc(C)cc2)cc1Cn1cc([N+](=O)[O-])cn1` (stereo not drawn), for which the Potency entry is “inactive”.
With `COc1ccc(C2Nc3ccccc3C(=O)N2c2ccccc2)cc1COc1ccc(NC(C)=O)cc1` (stereo not drawn), the Potency result was “inactive”.
